PubChem BioAssay (Tox21)
“And” between values parts separate entries of the source, which are not always exact repeats. Identical values can stand only once. Inconclusive results are not listed. Some structures have more than one record in an assay (separate samples or runs), and their calls can disagree. The source made the active and inactive calls. Unless noted, calls come from the whole dose curve.

Key:
[1] = Nuclear factor erythroid 2-related factor 2/antioxidant responsive element (Nrf2/ARE) small molecule agonists: qHTS cell viability counter screen in human keratinocytes (AID 1919968; active = well fitted curve in the direction sought with a large enough effect in the repeat runs; an effect the other way counts as inactive or inconclusive; note: nearly all actives have a fitted effect of over 55% in size)
Outline: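 HaCaT ARE reporter line, 1,500 cells/well; 5 h settle, 37 C/5% CO2; cpd in DMSO pinned; 23 h exposure; CellTiter-Fluor, 1 h; fluorescence.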

[2] = Nuclear factor erythroid 2-related factor 2/antioxidant responsive element (Nrf2/ARE) small molecule agonists: luciferase reporter gene qHTS assay in human keratinocytes (AID 1919969); note: nearly all actives have a fitted effect of over 35% in size
[3] = target: Gonadotropin-releasing hormone receptor (Homo sapiens) (UniProt P30968); assay: Human gonadotropin-releasing hormone receptor (GnRHR) small molecule agonists, calcium flux assay in GnRHR-HEK293 cells (AID 1920063); note: nearly all actives have a fitted effect of over 35% in size
Chain of Gonadotropin-releasing hormone receptor (Homo sapiens) (P30968 whole entry, looked up): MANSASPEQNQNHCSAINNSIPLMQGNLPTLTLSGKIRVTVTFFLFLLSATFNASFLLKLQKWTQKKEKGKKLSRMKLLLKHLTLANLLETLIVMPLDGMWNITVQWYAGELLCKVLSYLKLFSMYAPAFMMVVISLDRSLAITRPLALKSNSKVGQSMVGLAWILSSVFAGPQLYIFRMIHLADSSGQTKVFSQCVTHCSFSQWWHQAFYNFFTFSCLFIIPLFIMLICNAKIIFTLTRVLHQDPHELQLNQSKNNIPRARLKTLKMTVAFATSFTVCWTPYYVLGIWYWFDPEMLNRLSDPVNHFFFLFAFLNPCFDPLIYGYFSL
Outline: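 GnRHR-HEK293, 1500 cells/well, 18 h 37 C/5% CO2; Ca dye 1 h 37 C; cpd pinned (DMSO), agonist mode; kinetic FL 480/540, 3 min, 1 s reads; 15 conc, n=3.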

[4] = target: KiSS-1 receptor (Homo sapiens) (UniProt Q969F8); assay: Human kisspeptin (KISS1R) small molecule agonists, calcium flux assay in KISS1R-HEK293 cells (AID 1920064; active = well fitted curve in the direction sought with a large enough effect in the repeat runs; an effect the other way counts as inactive or inconclusive)
Chain of KiSS-1 receptor (Homo sapiens) (Q969F8 whole entry, looked up): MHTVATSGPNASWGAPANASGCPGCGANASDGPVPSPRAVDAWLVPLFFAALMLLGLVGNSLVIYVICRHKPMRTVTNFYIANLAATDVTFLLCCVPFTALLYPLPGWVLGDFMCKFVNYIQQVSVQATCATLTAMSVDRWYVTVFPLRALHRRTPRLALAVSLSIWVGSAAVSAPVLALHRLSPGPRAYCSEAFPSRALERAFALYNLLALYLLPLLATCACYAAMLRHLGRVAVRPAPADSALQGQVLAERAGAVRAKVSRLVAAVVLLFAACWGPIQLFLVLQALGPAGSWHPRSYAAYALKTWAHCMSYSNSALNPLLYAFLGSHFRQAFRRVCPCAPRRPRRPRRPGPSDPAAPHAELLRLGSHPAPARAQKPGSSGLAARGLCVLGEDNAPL
Outline: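 Stable human KISS1R HEK293 line; 18 h plating, 37 C/5% CO2; calcium dye 1 h 37 C; compound pin transfer; kinetic fluorescence Ex/Em 480/540, 3 min.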

[5] = G protein-coupled receptor (GPCR) small molecule agonists, calcium flux assay: HEK293 wild type cell line counter screen (AID 1920065)
Outline: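 Kinetic fluorescence at Ex/Em 480/540, recorded every second over 3 min, served as the read-out after compound addition. Each compound was tested at 15 concentrations in triplicate on cells pre-loaded with calcium dye for 1 h.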

[6] = p53 small molecule agonists, cell-based qHTS assay with human liver microsomes (AID 1963577);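 note: p53 response element beta-lactamase reporter cells with liver microsomes plus NADPH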
Outline: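 Fluorescence of the beta-lactamase reporter in p53RE-bla cells, detected with LiveBLAzer substrate (2 h, room temperature, dark), served as the read-out after 16 h compound exposure at 37 C with human liver microsomes and NADPH, each 0.5 mg/mL final.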

[7] = p53 small molecule agonists, cell-based qHTS assay with human liver microsomes: qHTS cell viability counter screen (AID 1963579); note: nearly all actives have a fitted effect of over 45% in size
Outline: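 Cytotoxicity counter screen: p53RE-bla, 4,000 cells/well; 5 h settle, 37 C/5% CO2; cpd + HLM 0.5 mg/mL + NADPH 0.5 mg/mL (final); 16 h, 37 C; CellTiter-Glo, 30 min RT, luminescence.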

[8] = p53 small molecule agonists, cell-based qHTS assay with rat liver microsomes: qHTS cell viability counter screen (AID 1963580); note: nearly all actives have a fitted effect of over 45% in size
Outline: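 p53RE-bla HCT-116 cells were exposed 16 h at 37 C to compounds with rat liver microsomes (0.5 mg/mL) and NADPH (0.5 mg/mL). Viability was measured in the same wells as ATP content by CellTiter-Glo luminescence.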

[9] = p53 small molecule agonists, cell-based qHTS assay: qHTS cell viability counter screen (AID 1963581); note: nearly all actives have a fitted effect of over 45% in size; note: potency is the fitted concentration of half-maximal effect
Outline: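 HCT-116 p53RE-bla cells, 4,000/well, plated 5 h before compound pin transfer; 16 h at 37 C; bla substrate 2 h RT; then CellTiter-Glo, 30 min RT, luminescence.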

[10] = p53 small molecule agonists, cell-based qHTS assay (AID 1963582; active = well fitted activation curve with a large enough effect in the signal ratio in the repeat runs, not every such curve was filed as active; the % refers to the signal ratio)
Outline: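 Reporter line: p53RE-bla. Pre-incubation 5 h, 37 C, 5% CO2; compound (DMSO, pin tool) 16 h, 37 C; B/G FRET substrate 2 h RT; fluorescence intensity read.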

[11] = target: 5-hydroxytryptamine receptor 2A (Homo sapiens) (UniProt P28223); assay: 5-hydroxytryptamine receptor 2A (HTR2A) small molecule antagonists, cell-based qHTS assay (AID 1963586); note: nearly all actives have a fitted effect of over 45% in size
Chain of 5-hydroxytryptamine receptor 2A (Homo sapiens) (P28223 whole entry, looked up): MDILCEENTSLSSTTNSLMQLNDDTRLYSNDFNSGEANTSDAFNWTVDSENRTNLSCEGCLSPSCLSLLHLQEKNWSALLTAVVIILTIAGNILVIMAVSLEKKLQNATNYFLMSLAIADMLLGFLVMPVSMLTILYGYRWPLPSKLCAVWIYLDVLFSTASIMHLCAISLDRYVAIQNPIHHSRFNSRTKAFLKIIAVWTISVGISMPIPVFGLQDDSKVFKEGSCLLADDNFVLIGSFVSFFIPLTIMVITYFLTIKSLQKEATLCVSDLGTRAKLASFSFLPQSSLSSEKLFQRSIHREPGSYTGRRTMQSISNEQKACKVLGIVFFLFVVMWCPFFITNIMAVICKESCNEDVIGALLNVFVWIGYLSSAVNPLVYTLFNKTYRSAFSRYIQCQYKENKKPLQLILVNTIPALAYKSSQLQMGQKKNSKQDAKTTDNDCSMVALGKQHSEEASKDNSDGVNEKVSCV
Outline: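 Antagonist-mode intracellular calcium assay: DOI (4 nM) added after 5 min compound pre-incubation at room temperature to dye-loaded HTR2A-CHO cells. Fluorescence followed for 3 min, sampled every second.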

[12] = target: 5-hydroxytryptamine receptor 2A (Homo sapiens) (UniProt P28223); assay: 5-hydroxytryptamine receptor 2A (HTR2A) small molecule agonists, cell-based qHTS assay (AID 1963587); note: nearly all actives have a fitted effect of over 30% in size
Outline: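 CHO cells stably expressing human HTR2A, plated 18 h, loaded with calcium dye 1 h at 37 C. Agonist mode: compounds added and intracellular calcium fluorescence recorded kinetically for 2 min at 1 sec intervals.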

[13] = target: Muscarinic acetylcholine receptor M1 (Homo sapiens) (UniProt P11229); assay: Cholinergic receptor muscarinic 1 (CHRM1) small molecule antagonists, cell-based qHTS assay (AID 1963588); note: nearly all actives have a fitted effect of over 40% in size
Chain of Muscarinic acetylcholine receptor M1 (Homo sapiens) (P11229 whole entry, looked up): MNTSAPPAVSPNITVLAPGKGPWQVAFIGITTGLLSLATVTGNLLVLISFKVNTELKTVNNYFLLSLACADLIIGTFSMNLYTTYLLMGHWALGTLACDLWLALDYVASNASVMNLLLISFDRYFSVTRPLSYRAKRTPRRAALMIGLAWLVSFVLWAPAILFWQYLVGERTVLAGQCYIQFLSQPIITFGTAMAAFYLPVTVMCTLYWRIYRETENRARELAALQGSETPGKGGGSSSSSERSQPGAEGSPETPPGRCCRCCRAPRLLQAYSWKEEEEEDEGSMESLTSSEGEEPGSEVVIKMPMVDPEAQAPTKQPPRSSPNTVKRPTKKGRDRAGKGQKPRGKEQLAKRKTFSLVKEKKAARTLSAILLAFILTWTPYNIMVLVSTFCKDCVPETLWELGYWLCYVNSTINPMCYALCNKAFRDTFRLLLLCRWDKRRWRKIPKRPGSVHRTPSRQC
Outline: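 CHRM1-CHO calcium-flux assay, antagonist mode. Cells were seeded 18 h, dye-loaded 1 h at 37 C and given compound for 5 min at RT, then acetylcholine was added at 50nM. FDSS fluorescence was read 3 min; 15 concentrations, three runs.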

[14] = target: Muscarinic acetylcholine receptor M1 (Homo sapiens) (UniProt P11229); assay: Cholinergic receptor muscarinic 1 (CHRM1) small molecule agonists, cell-based qHTS assay (AID 1963589); note: nearly all actives have a fitted effect of over 35% in size
Outline: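 Human M1 in stable CHO line; 18 h plating, 1 h dye load 37 C; cpd added (agonist mode); Ca2+ fluorescence kinetic read, 1 s intervals; 15 conc, 3 runs.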

[15] = cAMP Responsive Elements (CRE) small molecule agonists, cell-based qHTS assay (AID 1963590)
Outline: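 HEK 293T CRE-bla, 2,000 cells/well, 18 h preincubation 37 C/5% CO2; cpds (DMSO) pinned, 3 h; LiveBLAzer B/G FRET substrate, 2 h RT.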

[16] = cAMP Responsive Elements (CRE) small molecule antagonists, cell-based qHTS assay (AID 1963591; active = well fitted inhibition curve with a large enough effect in the signal ratio in the repeat runs, not every such curve was filed as active; the % refers to the signal ratio)
Outline: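 Beta-lactamase reporter read by FRET substrate (LiveBLAzer B/G) after 2 h at room temperature. CRE-bla HEK293T cells had received compound plus 0.25 uM (final) NKH477 for 3 h at 37 °C.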

[17] = target: Beta-2 adrenergic receptor (Homo sapiens) (UniProt P07550); assay: Adrenergic beta2 receptor (ADRB2) small molecule antagonists, cell-based qHTS assay (AID 1963592); note: series mostly up to about 92 µM; nearly all actives have a fitted effect of over 50% in size
Chain of Beta-2 adrenergic receptor (Homo sapiens) (P07550 whole entry, looked up): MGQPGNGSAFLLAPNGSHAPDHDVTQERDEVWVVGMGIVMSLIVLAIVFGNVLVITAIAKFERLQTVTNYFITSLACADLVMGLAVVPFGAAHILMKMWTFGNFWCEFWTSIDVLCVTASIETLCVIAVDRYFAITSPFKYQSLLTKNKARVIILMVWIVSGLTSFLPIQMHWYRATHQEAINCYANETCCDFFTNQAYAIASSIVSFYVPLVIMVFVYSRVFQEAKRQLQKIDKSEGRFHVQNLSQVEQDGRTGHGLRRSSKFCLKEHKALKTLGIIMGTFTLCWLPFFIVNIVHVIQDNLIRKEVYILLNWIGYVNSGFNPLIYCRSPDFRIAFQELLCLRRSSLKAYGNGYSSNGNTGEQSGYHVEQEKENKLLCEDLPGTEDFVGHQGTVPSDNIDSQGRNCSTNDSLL
Outline: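 Cells (CHO, stable ADRB2 overexpression) incubated 18-20hr at 37C; compounds added from DMSO; agonist mix (1nM isoproterenol, 100uM IBMX, 25uM Ro-20-1724) added; 0.5hr RT; d2-cAMP and anti-cAMP-cryptate added; 1hr RT; 665/615 nm read.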

[18] = target: D(2) dopamine receptor (Homo sapiens) (UniProt P14416); assay: Dopamine D2 receptor (DRD2) small molecule agonists, cell-based qHTS assay (AID 1963594); note: nearly all actives have a fitted effect of over 35% in size
Chain of D(2) dopamine receptor (Homo sapiens) (P14416 whole entry, looked up): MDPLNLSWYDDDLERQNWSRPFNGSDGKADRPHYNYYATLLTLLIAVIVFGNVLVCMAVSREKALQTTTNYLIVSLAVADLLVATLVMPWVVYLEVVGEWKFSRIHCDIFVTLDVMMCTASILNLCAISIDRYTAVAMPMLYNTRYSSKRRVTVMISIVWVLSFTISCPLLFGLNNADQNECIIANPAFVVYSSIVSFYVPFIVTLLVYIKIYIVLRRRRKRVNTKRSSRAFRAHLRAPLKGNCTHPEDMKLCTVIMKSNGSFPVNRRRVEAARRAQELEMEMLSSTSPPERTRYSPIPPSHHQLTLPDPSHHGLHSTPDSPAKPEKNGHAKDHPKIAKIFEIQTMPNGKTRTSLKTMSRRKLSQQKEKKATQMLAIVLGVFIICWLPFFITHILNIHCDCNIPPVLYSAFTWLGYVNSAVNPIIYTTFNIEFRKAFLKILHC
Outline: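 HEK293 cells stably expressing human DRD2, pre-treated with PDE inhibitor Ro20-1724 (0.1 mM final) and compound 10 min at room temperature, then stimulated with NKH477 (200nM […]) for 30 min. cAMP read by HTRF (665/620 nm).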

[19] = target: D(2) dopamine receptor (Homo sapiens) (UniProt P14416); assay: Dopamine D2 receptor (DRD2) small molecule antagonists, cell-based qHTS assay (AID 1963595; active = well fitted inhibition curve with a large enough effect in the signal ratio in the repeat runs, with a control signal flat; the % refers to the signal ratio)
Outline: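 HEK293 cells stably expressing DRD2 were preincubated with 0.1 mM Ro20-1724, then with compound for 10 min at room temperature. Cells were stimulated with 200 nM NKH477 plus 12 nM quinpirole for 30 min, and cAMP was read by HTRF.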
% is set by controls: 0 for no effect and ±100 for the full control effect.

C#CC(O)CCC (stereo unspecified)
inactive: Potency [1] | Potency [2] | Potency [3] | Potency [4] | Potency [5] | Potency [6] | Potency [7] | Potency [8] | Potency [9] | Potency [10] | Potency [11] | Potency [12] | Potency [13] | Potency [14] | Potency [15] | Potency [16] | Potency [17] | Potency [18] | Potency [19]

Cc1ccc(C(C)NC(=O)[C@@H](NC(=O)OC(C)C)C(C)C)cc1 (stereo partly specified)
inactive: Potency [1] | Potency [2] | Potency [3] | Potency [4] | Potency [5] | Potency [6] | Potency [7] | Potency [8] | Potency [9] | Potency [10] | Potency [11] | Potency [13] | Potency [15] | Potency [16] | Potency [17]

CCCC(=O)CC
inactive: Potency [1] | Potency [2] | Potency [3] | Potency [4] | Potency [5] | Potency [6] | Potency [7] | Potency [8] | Potency [9] | Potency [10] | Potency [11] | Potency [12] | Potency [13] | Potency [14] | Potency [15] | Potency [16] | Potency [17] | Potency [18] | Potency [19]

CCCCCCCCN(C)C
inactive: Potency [1] | Potency [2] | Potency [3] | Potency [4] | Potency [5] | Potency [6] | Potency [7] | Potency [8] | Potency [9] | Potency [10] | Potency [11] | Potency [12] | Potency [13] | Potency [14] | Potency [15] | Potency [16] | Potency [17] | Potency [18] | Potency [19]

FC(F)(F)c1ccccc1
inactive: Potency [1] | Potency [2] | Potency [3] | Potency [4] | Potency [5] | Potency [6] | Potency [7] | Potency [8] | Potency [9] | Potency [10] | Potency [12] | Potency [13] | Potency [14] | Potency [15] | Potency [16] | Potency [17] | Potency [18] | Potency [19]

CC(C)C(=O)Nc1cccc(C2CN3CCSC3=N2)c1 (stereo unspecified)
inactive: Potency [1] | Potency [2] | Potency [3] | Potency [4] | Potency [5] | Potency [6] | Potency [7] | Potency [8] | Potency [9] | Potency [10] | Potency [11] | Potency [12] | Potency [13] | Potency [15] | Potency [16] | Potency [17] | Potency [18] | Potency [19]

Nc1c(NC/C=C\COc2cc(CN3CCCCC3)ccn2)c(=O)c1=O
inactive: activity change, negative = cytotoxicity [1] 1.77% [at 19 µM] | activity, positive = activation [2] -5.23% [at 19 µM] | activity change [3] -0.254% [at 11.8 µM, stronger effect = higher value] | activation [4] 1.38% [at 15.8 µM] | activation [5] 0.206% [at 11.8 µM] | activation [6] -4.01% [at 13.5 µM] | activity change, negative = cytotoxicity [7] 5.4% [at 13.5 µM] | activity change, negative = cytotoxicity [8] 1.94% [at 13.5 µM] | activity change, negative = cytotoxicity [9] -0.902% [at 13.5 µM] | activation [10] -1.45% [at 13.5 µM] | activity, negative = inhibition [11] -23.4% [at 12.7 µM] | activation [12] 1.98% [at 15.9 µM] | activity, negative = inhibition [13] -18.5% [at 12.6 µM] | activation [14] -0.0227% [at 15.8 µM] | activation [15] 0.666% [at 19 µM] | activity change, negative = inhibition [16] -4.15% [at 18.9 µM] | activity change, negative = inhibition [17] 0.774% [at 19 µM] | activation [18] -7.29% [at 19 µM] | activity change, negative = inhibition [19] 0.891% [at 18.9 µM]

Nc1cc([N+](=O)[O-])ccc1O
inactive and 362 nM (active): Potency [9]
inactive: Potency [1] | Potency [2] | Potency [3] | Potency [4] | Potency [5] | Potency [6] | Potency [7] | Potency [8] | Potency [10] | Potency [11] | Potency [12] | Potency [13] | Potency [14] | Potency [15] | Potency [16] | Potency [17] | Potency [18] | Potency [19]
